Compounds with a hit are over-represented: about 0.81% of the library has one in this group of screens.
RE007 growth inh: less growth of the S. pombe RE007 Vpr strain | hit rate 0.21% among 360,000 | Potency, µM (titrated, usually from 92.2 µM), actives largely listed as inhibitors | S. pombe RE007 Vpr strain, BacTiter-Glo ATP luminescence, 24 h; active = well fitted falling curve with a large enough effect; inconclusive = small, poorly fitted or top-dose-only effect; inactive = no such curve, though single readings can be large or run the other way; also: nearly all actives have a fitted effect of over 50% in size
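Fission yeast strain RE007, carrying one chromosomally integrated HIV-1 vpr copy, was seeded at OD 0.01 in PMG+AL medium with 23 nL pinned compound. After 24 h at 30 °C and 99% humidity, viability was read by BacTiter-Glo luminescence.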
LmPK inh: blocks Leishmania mexicana pyruvate kinase activity | Q27686 | purified LmPK, Kinase-Glo ATP luminescence, 1 h | Potency, µM (top dose mostly 57.5 µM), actives largely listed as inhibitors | hit rate 0.37% among 290,000 | AID 1721
Target sequence (Q27686 whole entry, looked up): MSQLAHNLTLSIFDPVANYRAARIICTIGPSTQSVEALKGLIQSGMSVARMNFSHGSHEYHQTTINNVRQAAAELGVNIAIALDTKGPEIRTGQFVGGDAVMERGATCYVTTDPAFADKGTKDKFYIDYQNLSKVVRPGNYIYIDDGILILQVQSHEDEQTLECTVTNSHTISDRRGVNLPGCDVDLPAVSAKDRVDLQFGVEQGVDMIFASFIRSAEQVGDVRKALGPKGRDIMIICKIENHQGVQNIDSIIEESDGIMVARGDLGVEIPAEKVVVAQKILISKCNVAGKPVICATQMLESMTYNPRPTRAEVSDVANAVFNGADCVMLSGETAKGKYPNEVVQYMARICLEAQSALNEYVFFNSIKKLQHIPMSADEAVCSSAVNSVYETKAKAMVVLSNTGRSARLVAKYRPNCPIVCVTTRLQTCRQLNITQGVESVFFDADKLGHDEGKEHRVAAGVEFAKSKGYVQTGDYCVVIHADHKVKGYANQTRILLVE
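Purified LmPK (0.1 nM) with 0.5 mM PEP and 0.1 mM ADP in imidazole buffer pH 7.2 with MgCl2/KCl, 1 h at room temperature. ATP formed was read by luciferase luminescence and normalized to no-enzyme and uninhibited controls.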
TbPYK inhibitor: blocks Trypanosoma brucei pyruvate kinase; Q57TT1; TbPYK enzyme, Kinase-Glo Plus ATP luminescence, 45 min; Potency, µM (highest dose often 76.8 µM), hits mostly inhibitors; hit rate 0.12% among 410,000; AID 624173; also: nearly all actives have a fitted effect of over 50% in size
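Readout: single end-point luminescence (Kinase-Glo Plus, 10 min). Reaction conditions were TbPYK/substrate plus 130 uM ADP, 45 min at RT, pH 7.2 TEA buffer. No-enzyme wells served as controls, and data were normalized before concentration-response fitting.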
SARS PLpro yeast-1: SARS-CoV PLP inhibition in yeast. S. cerevisiae expressing SARS-CoV PLpro, growth rescue. Potency, µM (highest dose often 32.9 µM), hits mostly activators. hit rate 0.19% among 330,000; calls by dose curve; also: nearly all actives have a fitted effect of over 55% in size
AMA1 RON2 block: inhibitors of Plasmodium falciparum AMA1-RON2 interaction. AlphaScreen AMA1-biotinylated RON2 peptide binding. Potency, µM (series often up to 58.2 µM), actives largely listed as inhibitors. hit rate 0.2% among 360,000; also: nearly all actives have a fitted effect of over 45% in size
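AMA1 (3D7) with his tag at 25 nM final met compounds first, then biotinylated RON2 peptide at 25 nM; detection used donor plus acceptor beads, 10 µg/mL apiece, read by AlphaScreen after 30 min at room temperature.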
SARS PLpro yeast-2: Validates SARS-CoV PLpro inhibitor hits in yeast; shares compounds with SARS PLpro yeast-1; yeast expressing SARS-CoV PLpro, growth phenotype rescue; calls only; hit rate 19% among 1,000; AID 652038; call rule not given here
A number is an active result; - = inactive; ? = inconclusive; . = no result shown; + = active, no number; [ ] = remark or other dose. Unless noted, calls follow the shape of the dose curve; as a rule, active = well fitted curve in the direction sought with a large enough effect; inconclusive = small, poorly fitted or top-dose-only effect, or another doubt; inactive = no such curve, though single readings can be large; an effect the other way counts as inactive or inconclusive.

SMILES | RE007 growth inh | LmPK inh | TbPYK inhibitor | SARS PLpro yeast-1 | AMA1 RON2 block | SARS PLpro yeast-2
CC(NC(=O)c1ccc(N(C)C)cc1)C1CC2CCC1C2 (configuration not stated) | - | - | - | 22µM | - | -
CCC(=O)N(C)CCc1cc2c(c(OC)c1/C=N/NC(=O)c1ccccc1O)OCO2 | - | - | - | ? | -[11.6 µM] | +
O=C(O)COc1ccccc1C(Nc1ccccn1)c1cc(Cl)c2cccnc2c1O (configuration not stated) | - | - | - | 5.01µM | - | -
O=C(COc1ccccc1)NCc1nnc2c3ccccc3c(-c3ccccc3)nn12 | - | - | - | . | - | -
O=C(NNCS(=O)(=O)O)c1ccncc1 | . | . | - | . | . | .
C=C1CC2C=C(NC(C)=O)CC(C1)C2 (configuration not stated) | - | - | - | ? | - | -
c1ccc2c(c1)Nc1cc3ccccc3cc1S2 | - | - | - | - | - | .
O=C(N/N=C/c1c(O)n(C2CC2)c(=S)[nH]c1=O)c1ccccc1O | - | - | - | 13µM | - | -
O=C(CSc1nc(-c2ccco2)cc(C(F)(F)F)n1)Nc1ccccc1C(F)(F)F | - | - | - | ? | - | -
CC1(C)NC(=O)N(CCSc2ccc(Cl)cc2)C1=O | -[3.69 µM] | - | . | - | - | .
Cc1cccc(OCC(=O)Nc2ccc(S(=O)(=O)N3CCN(C)CC3)cc2)c1 | - | - | - | 3.55µM | - | -
O=C(NCC(c1cccnc1)N1CCN(c2ccccc2F)CC1)C1CCCCC1 (configuration not stated) | - | - | - | ? | - | -
CN1CCN(S(=O)(=O)c2ccc(NC(=O)COc3ccccc3)cc2)CC1 | - | - | - | - | - | .
CCC1(c2ccccc2)NC(=S)N(c2cccc(C)c2C)N1 (configuration not stated) | - | - | ? | 3.2µM | - | ?
COC(=O)[C@H]1C[C@H](OC(=O)Nc2c(C)noc2C)[C@@]2(O)CN(S(=O)(=O)c3ccc(C)cc3)CC2[C@H]1C(=O)OC (some centres not stated) | - | . | - | . | - | .
CC(C)N1CCCC(C)(C(=O)Nc2cccc(Oc3ccccc3)c2)C1 (configuration not stated) | - | . | - | . | - | .
COc1ccc(C(=O)CSc2nnc(NC(=O)C3CC(=O)N(c4ccccc4)C3)s2)cc1 (configuration not stated) | - | - | - | ? | - | ?
CC(=O)NC(c1ccc(Cl)cc1Cl)c1ccc2cccnc2c1O (configuration not stated) | - | - | - | ? | - | -
O=C(Nc1ccc(F)c(F)c1)c1ccccc1-c1ccccc1 | - | - | - | 14µM | - | -
COc1ccc(C(=O)CCC(=O)O)c2ccccc12 | . | . | - | . | . | .
COC(=O)c1ccccc1NC(=O)c1ccc2c(Cl)c3c(nc2c1)CCCC3 | . | . | - | . | . | .
Cc1nn(CC(=O)NC2(C)CCS(=O)(=O)C2)c(C)c1S(=O)(=O)N(C)C (configuration not stated) | - | . | - | ? | - | -
CN1OC2C(=O)N(c3ccccc3)C(=O)C2C1c1ccc(F)cc1 (configuration not stated) | - | - | - | ? | - | -
CCOC(=O)c1ccc(NC(=O)C2CCN(C(=O)c3ccc(OC)c(OC)c3)CC2)cc1 | - | - | - | ? | - | -
O=C(CSc1ncc(-c2ccccc2)[nH]1)Nc1cccc(Br)c1 | . | . | - | . | . | .
SMILES | RE007 growth inh | LmPK inh | TbPYK inhibitor | SARS PLpro yeast-1 | AMA1 RON2 block | SARS PLpro yeast-2
Clc1nssc1=Nc1ccccc1 | ? | - | ? | - | - | .
c1ccc(N2CCN(CCc3nnc4n3CCCCC4)CC2)cc1 | - | - | - | ? | - | -
CCc1ccccc1NC(=S)N(CCCN1CCOCC1)Cc1cccs1 | - | - | - | ? | - | -
CN1CCN(c2nc3c(c(=O)n(C)c(=O)n3C)n2Cc2ccccc2F)CC1 | - | - | - | - | - | .
COc1ccccc1-c1nc(SCC(=O)Nc2ccc(C)c(C)c2)n[nH]1 | . | . | - | . | . | .
Cc1ccc(CNCc2ccc3c(c2)n(C)c(=O)n3C)cc1 | . | . | - | . | . | .
Clc1ccccc1-c1nnc2sc(-c3ccncc3)nn12 | - | - | - | - | - | .
O=C1c2ccccc2NC(c2ccc(-c3cccc([N+](=O)[O-])c3)o2)N1O (configuration not stated) | - | - | - | 10µM | - | +

From PubChem BioAssay
